The supplement of paper PMC6555819

Assays:
Test in all cases: PBM binding z-score (relative to random genomic background probes); higher = stronger binding; sequences stand for … in GC…GCGATTGACAGCGTAGAATGAAGG
[1] = system: FXR:RXRa (NR concentration 270 nM, RXRa partner concentration 90 nM)
How it was run: (§1)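 Each nuclear receptor dimer, without ligand, was incubated for 1 h on custom Agilent 4×180K protein-binding microarrays. Binding was detected with antibodies against each partner (one per run), and scanned fluorescence was regression-normalized. The binding z-scores are referenced to random human genomic background probes.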

[2] = system: LXRa:RXRa (NR concentration 270 nM, RXRa partner concentration 90 nM)
How it was run: as §1

[3] = system: LXRa homodimer (NR concentration 270 nM)
How it was run: as §1

[4] = system: LXRb:RXRa (NR concentration 270 nM, RXRa partner concentration 90 nM)
How it was run: as §1

[5] = system: LXRb homodimer (NR concentration 270 nM)
How it was run: as §1

[6] = system: PPARa:RXRa (NR concentration 270 nM, RXRa partner concentration 90 nM)
How it was run: as §1

[7] = system: PPARg:RXRa (NR concentration 180 nM, RXRa partner concentration 90 nM)
How it was run: as §1

[8] = system: PPARg:RXRa 270nM:90nM, anti-RXR (NR concentration 270 nM, RXRa partner concentration 90 nM)
How it was run: as §1

[9] = system: PPARg:RXRa 30nM:10nM, anti-RXR (NR concentration 30 nM, RXRa partner concentration 10 nM)
How it was run: as §1

[10] = system: PPARg:RXRa 90nM:30nM, anti-RXR (NR concentration 90 nM, RXRa partner concentration 30 nM)
How it was run: as §1

[11] = system: PPARg:RXRa DBDmut IVT, anti-RXR (DBD mutation: RXRa K156A/R161A, NR concentration 270 nM, RXRa partner concentration 90 nM)
How it was run: as §1

[12] = system: PPARg:RXRa IVT, anti-PPARg (NR concentration 270 nM, RXRa partner concentration 90 nM)
How it was run: as §1

[13] = system: PPARg DBDmut:RXRa IVT, anti-PPARg (DBD mutation: PPARg1 K132A/R137A, NR concentration 270 nM, RXRa partner concentration 90 nM)
How it was run: as §1

[14] = system: PPARg DBDmut IVT, anti-PPARg (DBD mutation: PPARg1 K132A/R137A, NR concentration 270 nM)
How it was run: as §1

[15] = system: PPARg homodimer (NR concentration 180 nM)
How it was run: as §1

[16] = system: PXR:RXRa (NR concentration 270 nM, RXRa partner concentration 90 nM)
How it was run: as §1

[17] = system: PXR homodimer (NR concentration 270 nM)
How it was run: as §1

[18] = system: RARa:RXR (NR concentration 270 nM, RXRa partner concentration 90 nM)
How it was run: as §1

[19] = system: RARa homodimer (NR concentration 270 nM)
How it was run: as §1

[20] = system: RARb:RXRa (NR concentration 270 nM, RXRa partner concentration 90 nM)
How it was run: as §1

Sequence | PBM binding z-score [1] | PBM binding z-score [2] | PBM binding z-score [3] | PBM binding z-score [4] | PBM binding z-score [5] | PBM binding z-score [6] | PBM binding z-score [7] | PBM binding z-score [8] | PBM binding z-score [9] | PBM binding z-score [10] | PBM binding z-score [11] | PBM binding z-score [12] | PBM binding z-score [13] | PBM binding z-score [14] | PBM binding z-score [15] | PBM binding z-score [16] | PBM binding z-score [17] | PBM binding z-score [18] | PBM binding z-score [19] | PBM binding z-score [20]
TCTCGGAGGACACGAAAGCTCAGAGCTCGACATC | 0.278 | -0.178 | -0.494 | -0.291 | -1.33 | 0.0148 | 0.133 | 0.762 | 2.01 | 1.21 | 1.28 | 0.237 | -0.991 | -1.02 | -0.895 | -0.392 | -0.855 | -0.157 | -0.395 | 1.31
ATCTCTGGGTAAAAGTTCAGTGAATCCCGAGGAT | 0.844 | 1.38 | 1.37 | 1.04 | 1.4 | 4.12 | 7.38 | 7.77 | 6.93 | 9.04 | 1.87 | 3.69 | 1.17 | 1.44 | 1.47 | 2.03 | 1.5 | 1.97 | 0.896 | 2.59
CCTAGTTGGTCAAGGTGACACACGCTATAGGTAC | 0.697 | 0.276 | 0.273 | 0.592 | 0.0749 | 1.33 | 1.71 | 1.93 | 0.466 | 1.32 | 1.63 | 3.11 | 0.179 | 0.257 | 1.46 | 0.478 | 0.557 | 1.28 | 1.57 | 1.86
CAAACTAGGTCACCGGAATGTCAAAGTCCGCATG | 4.57 | 3.52 | 0.679 | 2.64 | 0.303 | 5.44 | 8.97 | 7.22 | 5.76 | 7.24 | 8.65 | 9.1 | 5.11 | 2.79 | 2.69 | 2.31 | -0.000286 | 3.53 | 0.651 | 4.37
TCAAGTTGGTCAAAGGTCACACACTCGAAATGCG | 6.18 | 5.75 | 3.72 | 5.56 | 1.33 | 6.41 | 11.2 | 9.6 | 10 | 10.6 | 3.5 | 6.22 | 1.33 | 1.21 | 5.18 | 5.91 | 1.87 | 7.41 | 2.74 | 5.12
TCGAGTAAGTTACCAATGGGGCATTCAGCTTTCT | -0.407 | -0.177 | -0.53 | 0.203 | -0.792 | 0.13 | -0.296 | 0.61 | 0.958 | 0.917 | 0.719 | -0.101 | -0.374 | -1.05 | -0.441 | 0.0133 | -0.765 | 0.11 | -0.447 | -0.0716
CGAACTAGGTCATTGACAGTACAGTGAATAGTAA | 4.63 | 2.68 | 0.32 | 2.02 | 0.232 | 4.98 | 7.68 | 6.38 | 3.77 | 5.67 | 7.66 | 8.48 | 3.53 | 2.28 | 1.89 | 1.64 | 0.291 | 2.03 | 0.0313 | 3.67
TCTTGTAGATCAAGCAGTTTAAGAAAGCCTGAGT | 0.227 | 0.026 | -0.29 | 0.14 | -0.263 | 0.321 | -0.75 | 1.11 | 2.54 | 2.03 | 1.32 | 0.194 | 0.902 | -0.105 | -0.414 | 0.133 | -0.14 | 0.0935 | -0.0919 | -0.137
CAAACTAGGTCAAAGGTCAATGTCGAGCCAACCA | 8.32 | 7.09 | 4.92 | 6.96 | 2.33 | 7.33 | 14 | 11.7 | 13.6 | 14.2 | 8.75 | 9.22 | 5.2 | 5.46 | 8.27 | 7.07 | 1.86 | 8.9 | 4.59 | 5.51
TCATCTAGGTAAACAGGTGAAAGTCCGTAAGTTA | 1.02 | 0.956 | 0.17 | 1.04 | 0.174 | 2.4 | 3.14 | 3.94 | 3.92 | 3.86 | 4.8 | 5.11 | 1.31 | 1.14 | 0.609 | 0.409 | 0.487 | 0.888 | 0.849 | 0.534
TCTTGTAGATCAGTAGAGGTTAAGAAAGTGCGCT | 0.847 | 3.26 | 0.497 | 1.64 | -0.181 | 1.44 | -0.271 | 1.56 | 2.48 | 2.12 | 1.74 | 0.609 | 1.08 | 0.665 | 0.247 | 2.93 | -0.0152 | 1.63 | 0.74 | 0.882
CTCGAAAGGTCGGTTGAGGTGAGTATCCGGATAA | 2.5 | 1.81 | -0.338 | 1.44 | 0.0486 | 2.71 | 0.0243 | 1.33 | -0.0688 | 0.975 | 0.135 | 0.893 | -0.0361 | -0.258 | 1.02 | 2.98 | -0.135 | 2.21 | -0.322 | 3.18
AGAATGAGGTTCTACGTAGATCAGGGAAGAAAGT | -0.522 | -0.707 | -0.69 | -0.345 | -0.624 | -0.336 | 0.146 | -0.165 | -0.125 | -0.13 | 0.0808 | 0.054 | 0.621 | 0.606 | -0.411 | -0.126 | 0.193 | -0.0619 | -0.303 | -0.407
ATATGTAGGTTACCTCCGGGTCATTCAGGCTATG | 2.86 | 5.14 | 1.84 | 3.15 | 0.804 | 4.5 | 5.68 | 4.82 | 2.2 | 4.09 | 7.18 | 6.7 | 1.67 | 1.41 | 1.74 | 3.67 | 1.8 | 3.75 | 0.561 | 2.51
